The supplement of paper PMC3545927
Some of the results follow. No count for the full screen is at hand.

B1: HC73 (peptide)
chain: CATTPCEGSWAGNASASA
B2: HC633 (peptide)
chain: CATGTYVYNHAGNASASA
B3: FS-1771 (peptide)
chain: CARRARDMSSAGNASASA
B4: HC668 (peptide)
chain: CAADGMVSKGAGNASASA
B5: FS-98 (peptide)
chain: CATLDREKRSAGNASASA
B6: FS-1129 (peptide)
chain: CAGSQWEKRSAGNASASA
B7: FS-1323 (peptide)
chain: CAFIGREKRSAGNASASA
B8: FS-1517 (peptide)
chain: CADPMLEKRSAGNASASA
B9: FS-178 (peptide)
chain: CAMLSPEKRSAGNASASA
B10: FS-2225 (peptide)
chain: CARQDRSKGTAGNASASA
B11: FS-1115 (peptide)
chain: CADQEREKRSAGNASASA
B12: FS-1494 (peptide)
chain: CATLDRSKRNAGNASASA
B13: HC321 (peptide)
chain: CADMMMNWSPAGNASASA
B14: HC1119 (peptide)
chain: CANRLIAFASAGNASASA
B15: HC577 (peptide)
chain: CAPYYKRYISAGNASASA
B16: HC2400 (peptide)
chain: CAEVPCHRCSAGNASASA
B17: FS-1582 (peptide)
chain: CAACIRKRRLAGNASASA
B18: FS-1134 (peptide)
chain: CAKRAAVRRLAGNASASA
B19: FS-1307 (peptide)
chain: CAARHRPRRLAGNASASA
B20: FS-423 (peptide)
chain: CAGDIRVRRLAGNASASA
B21: HC1252 (peptide)
chain: CAAEAAGRRLAGNASASA
B22: FS-412 (peptide)
chain: CAEGHRPRRPAGNASASA
B23: FS-697 (peptide)
chain: CANLSRNRRLAGNASASA
B24: HC548 (peptide)
chain: CAAWYLKGKWAGNASASA
B25: HC1418 (peptide)
chain: CAHSAKSKFGAGNASASA
B26: HC2094 (peptide)
chain: CAVVCCSMSKAGNASASA
B27: HC702 (peptide)
chain: CAHGAGTRTIAGNASASA
B28: FS-749 (peptide)
chain: CAALSRPRRLAGNASASA
B29: HC2410 (peptide)
chain: CAEVPCHRPVAGNASASA
B30: FS-1133 (peptide)
chain: CAKPQRPRRPAGNASASA
B31: FS-1395 (peptide)
chain: CARESRPRRQAGNASASA
B32: HC385 (peptide)
chain: CASSGCPERLAGNASASA
B33: FS-507 (peptide)
chain: CASSGRPRRSAGNASASA
B34: FS-887 (peptide)
chain: CAVDSRPRRSAGNASASA
B35: FS-3096 (peptide)
chain: CARSSRSGSSAGNASASA
B36: FS-1163 (peptide)
chain: CARSSRPRRSAGNASASA
B37: FS-146 (peptide)
chain: CASSGRSFRSAGNASASA
B38: HC828 (peptide)
chain: CAQAETAGARAGNASASA
B39: HC655 (peptide)
chain: CADTAACGDIAGNASASA
B40: HC394 (peptide)
chain: CAQGWGPISYAGNASASA
B41: HC1345 (peptide)
chain: CASEPAPSGCAGNASASA
B42: HC80 (peptide)
chain: CATTPCPGSWAGNASASA
B43: HC1967 (peptide)
chain: CAEFTTPCSGAGNASASA

Target: furin, P09958
Sequence (P09958 whole entry): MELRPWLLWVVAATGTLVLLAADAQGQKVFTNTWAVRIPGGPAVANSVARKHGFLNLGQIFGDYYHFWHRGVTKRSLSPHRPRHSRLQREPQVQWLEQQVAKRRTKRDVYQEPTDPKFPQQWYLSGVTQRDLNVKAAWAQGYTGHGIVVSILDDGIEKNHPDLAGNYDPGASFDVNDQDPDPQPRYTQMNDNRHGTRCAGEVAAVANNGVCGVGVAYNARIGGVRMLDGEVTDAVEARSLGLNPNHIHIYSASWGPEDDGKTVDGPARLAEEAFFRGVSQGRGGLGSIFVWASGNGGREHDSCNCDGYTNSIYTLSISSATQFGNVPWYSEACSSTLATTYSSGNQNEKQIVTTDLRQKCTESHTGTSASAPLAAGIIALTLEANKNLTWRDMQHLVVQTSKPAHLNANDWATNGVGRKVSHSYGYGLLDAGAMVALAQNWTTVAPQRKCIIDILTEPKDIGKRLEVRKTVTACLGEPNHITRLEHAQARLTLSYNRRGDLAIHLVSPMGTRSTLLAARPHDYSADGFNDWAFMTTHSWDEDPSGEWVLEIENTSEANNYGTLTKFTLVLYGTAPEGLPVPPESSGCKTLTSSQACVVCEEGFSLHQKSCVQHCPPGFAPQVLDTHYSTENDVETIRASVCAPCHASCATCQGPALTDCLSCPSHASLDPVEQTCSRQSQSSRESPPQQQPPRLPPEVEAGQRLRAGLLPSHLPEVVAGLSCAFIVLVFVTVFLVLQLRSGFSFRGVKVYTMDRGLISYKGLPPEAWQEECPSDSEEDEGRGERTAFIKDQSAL
Test: furin cleavage Z-score vs untreated control; higher = more cleavage, active = 3.5 or more, inactive = 1 or less, 8 variable residues between constant flanks
In short: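 Cleavage by purified furin was measured on 8-mer peptides fused to a cDNA oligonucleotide and held on magnetic beads by their N-terminus. Reactions (0.01 ml, 1:10 enzyme:substrate) ran 7.5, 15 or 30 min in 50 mM HEPES pH 7.5 with CaCl2 and NaCl. Released DNA was adapter-tagged by PCR and sequenced, with read counts giving abundance. Log counts versus furin-free reactions were lowess-adjusted and scaled by median absolute deviation to give the cleavage Z-score.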

Sequence	furin cleavage Z-score (7.5 min)	furin cleavage Z-score (15 min)	furin cleavage Z-score (30 min)
B1	0.057 (inactive)	0.658 (inactive)	0.0884 (inactive)
B2	-0.127 (inactive)	-1.41 (inactive)	-0.282 (inactive)
B3	2.38	4.53 (active)	4.22 (active)
B4	0.272 (inactive)	0.596 (inactive)	-0.245 (inactive)
B5	9.65 (active)	10.6 (active)	9.73 (active)
B6	1.1	-0.464 (inactive)	-0.295 (inactive)
B7	12 (active)	10.8 (active)	9.06 (active)
B8	-0.771 (inactive)	-0.469 (inactive)	0.309 (inactive)
B9	0.073 (inactive)	-0.325 (inactive)	0.835 (inactive)
B10	0.0348 (inactive)	-0.0846 (inactive)	-0.182 (inactive)
B11	2.32	3.5 (active)	5.3 (active)
B12	10.9 (active)	11.2 (active)	9.22 (active)
B13	-1.68 (inactive)	-0.337 (inactive)	-0.211 (inactive)
B14	0.982 (inactive)	0.0869 (inactive)	0.661 (inactive)
B15	-0.596 (inactive)	1.03	0.43 (inactive)
B16	-0.164 (inactive)	1.15	0.38 (inactive)
B17	8.2 (active)	8.28 (active)	8.96 (active)
B18	-0.242 (inactive)	-0.206 (inactive)	1.42
B19	8.25 (active)	10.2 (active)	9.03 (active)
B20	3.94 (active)	5.14 (active)	6.57 (active)
B21	-0.023 (inactive)	-0.0869 (inactive)	-1.21 (inactive)
B22	-0.592 (inactive)	-1.65 (inactive)	-2.58 (inactive)

Sequence	furin cleavage Z-score (7.5 min)	furin cleavage Z-score (15 min)	furin cleavage Z-score (30 min)
B23	2.54	6.24 (active)	6.91 (active)
B24	-0.848 (inactive)	-0.178 (inactive)	-0.813 (inactive)
B25	-0.464 (inactive)	-0.415 (inactive)	-0.702 (inactive)
B26	-0.242 (inactive)	-0.54 (inactive)	-1.3 (inactive)
B27	1.09	1.35	-2.29 (inactive)
B28	2.43	5.44 (active)	2.14
B29	0.723 (inactive)	-0.406 (inactive)	-0.356 (inactive)
B30	-0.333 (inactive)	0.223 (inactive)	1.52
B31	8.96 (active)	9.39 (active)	6.91 (active)
B32	-0.122 (inactive)	-0.598 (inactive)	0.353 (inactive)
B33	10.4 (active)	9.27 (active)	7.66 (active)
B34	9.24 (active)	9.17 (active)	9.61 (active)
B35	-0.25 (inactive)	-0.36 (inactive)	-1.33 (inactive)
B36	10.4 (active)	11 (active)	6.76 (active)
B37	0.572 (inactive)	0.748 (inactive)	1.78
B38	-0.329 (inactive)	0.716 (inactive)	-1.08 (inactive)
B39	0.349 (inactive)	-0.867 (inactive)	1
B40	1.47	0.693 (inactive)	0.999 (inactive)
B41	-2.17 (inactive)	0.166 (inactive)	-1.95 (inactive)
B42	0.174 (inactive)	-1.3 (inactive)	-1.39 (inactive)
B43	-0.433 (inactive)	-0.681 (inactive)	-0.377 (inactive)
